Test [1] concerns the target T1, Aspartate--tRNA(Asp/Asn) ligase (Mycobacterium tuberculosis (strain ATCC 25618 / H37Rv)) (UniProt P9WFW3). Also: in the data most compounds retested in dose-response had high values.
T1 sequence (whole entry): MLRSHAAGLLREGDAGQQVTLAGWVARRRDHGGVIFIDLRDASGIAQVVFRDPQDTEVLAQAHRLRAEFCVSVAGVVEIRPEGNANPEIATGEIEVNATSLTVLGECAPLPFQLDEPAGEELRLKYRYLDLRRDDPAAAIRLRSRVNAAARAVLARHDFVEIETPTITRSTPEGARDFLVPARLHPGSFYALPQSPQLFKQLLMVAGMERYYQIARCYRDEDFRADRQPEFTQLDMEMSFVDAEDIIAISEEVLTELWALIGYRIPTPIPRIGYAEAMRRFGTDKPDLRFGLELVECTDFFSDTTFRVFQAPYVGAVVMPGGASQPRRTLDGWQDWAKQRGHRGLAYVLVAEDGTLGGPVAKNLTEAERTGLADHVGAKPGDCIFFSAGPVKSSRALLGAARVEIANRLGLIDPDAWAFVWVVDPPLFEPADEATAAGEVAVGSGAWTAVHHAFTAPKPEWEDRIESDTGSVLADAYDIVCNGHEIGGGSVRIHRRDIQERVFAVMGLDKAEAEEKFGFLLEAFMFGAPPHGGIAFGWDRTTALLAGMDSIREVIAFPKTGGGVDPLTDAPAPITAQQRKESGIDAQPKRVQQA
The experiment in a line: Assay for Asp RNA synthetase-1 from Mycobacterium tuberculosis. Format: functional. On the set-up: scale not given: direction of the effect not stated beside the values. To be noted: 30 µM.

For test [2], the target named is Shiga toxin 2 (Escherichia coli O157:H7) (UniProt P09385+P09386). The experiment in a line: E. coli 0.157:H7 Shiga Toxin SOP - stx2 screening assay. It counts as functional. To be noted: 30 µM. Details: scale not given: direction of the effect not stated beside the values.

Experimental findings from ChEMBL document CHEMBL3988442, “University of Dundee, Small-Polar-MMV Screening Library” (2021) are described below.

For the compound `COc1ccccc1CC(=O)NS(C)(=O)=O`, the Percent Effect in test [1] was -7.77%; in test [2], 0.472%.
On the same counts, the results for `CCOCC1CN(Cc2ccoc2)Cc2ncn(CC3CC3)c21` (stereo unspecified) are 0.605% and -8.58%.
The corresponding values for `CC(Cn1ccnc1)NC(=O)C1(c2ccc3c(c2)OCCO3)CCCC1` (stereo unspecified) are -0.0286% and -20.7%.
On the same counts, the results for `CNS(=O)(=O)c1ccc(C(=O)NC2CCc3nc(C)cn3C2)o1` (stereo unspecified) are -6.5% and 17.4%.
As to `CCn1ncc(Br)c1CN(C)S(=O)(=O)c1ccc(C)cc1`, the Percent Effect in test [1] was 0.0735%; in test [2], -7.09%.
On the same counts, the results for `Cn1nc(C(=O)N2CCCCC2c2nc3cc(F)ccc3[nH]2)ccc1=O` (stereo unspecified) are -2.79% and -1.06%.
On the same counts, the results for `Cc1ccc(NC(=O)N(C)Cc2cnn(C)c2)cc1OCC(F)F` are 5.84% and -4.22%.
The corresponding values for `CCN(CC)Cc1cn2c(n1)CN(C(=O)c1cnccn1)CC2` are 0.29% and 5.28%.
In the case of `CCc1nc(C)c(C(=O)NCCN2CCC(C)CC2)s1`, the Percent Effect in test [1] was -0.879%; in test [2], -68.3%.
The corresponding values for `O=C(NCc1cnc2n1CCN(c1ncc(F)cn1)CC2)C1CCC1` are -2.16% and 3.59%.
Take `Cc1cccnc1NCCNC(=O)[C@H]1CNC[C@@H](C(=O)N2CCCC2)C1`: the Percent Effect in test [1] is -0.342%; in test [2] it was -7.88%.
For `Cn1cnc2c1CCN(Cc1noc(-c3ccccc3)n1)C2`, the Percent Effect turned out to be 3.96% in test [1] and 12.6% in test [2].
The corresponding values for `Cc1cnn(CC2CN(Cc3nc(-c4ccoc4)no3)CCO2)c1` (stereo unspecified) are -3.63% and 24%.
The corresponding values for `Fc1ccc(-c2cnc(CN3CCCC3Cn3cccn3)o2)cc1` (stereo unspecified) are -1.83% and 8.21%.
On the same counts, the results for `CC(C)CN1CCC(C(=O)Nc2cc(C(F)(F)F)c[nH]c2=O)CC1` are -2.61% and -33.9%.
`O=C1CCCN1Cc1nnc2n1CCN(Cc1ccoc1)CC2`: the figures for the Percent Effect in test [1] and in test [2] were 1.71% and -17.6%, respectively.
For the compound `N#Cc1ccc(NCCNc2ccc(C(F)(F)F)cn2)nc1`, the Percent Effect in test [1] was -3.59%; in test [2], 45.1%.
For `C[C@@H]1CN(C(=O)c2cccs2)C[C@]12CCN(CCN(C)C)C2=O`, the Percent Effect in test [1] was -0.228%; in test [2], -8.44%.
As to `Cc1cnn(CC2CCCN2Cc2nc3ccccc3n2C)c1` (stereo unspecified), the Percent Effect is 3.43% in test [1] and -9.07% in test [2].
On the same counts, the results for `CC(C)Nc1nc2c(cc1C(=O)N(C)C)CCNCC2` are 3.61% and -0.0143%.
The corresponding values for `Cc1ncsc1-c1nnc(C2CCN(CC3CCCCC3)CC2)o1` are -2.81% and -22.2%.
On the same counts, the results for `O=C(c1ccco1)N1C[C@H]2CCCN(CC3CCOCC3)[C@H]2C1` are 11.5% and 2.22%.
Consider `CCC(OC)C(=O)N1CCc2nc(NC)nc(C(=O)N3CCCC3)c2C1` (stereo unspecified), for which the Percent Effect was 1.34% in test [1] and -1.38% in test [2].
As for `CCS(=O)(=O)N1CC[C@H](OC)[C@@H]1Cc1ccncc1`, the values for the Percent Effect in test [1] and in test [2] were -2.52% and -2.84%, respectively.
As to `O=C(CCNC(=O)C1CCCC1)NCc1cccnc1-n1cncn1`, the Percent Effect in test [1] came out at 0.59%; in test [2], 23.7%.
On the same counts, the results for `CCN1CC(C(=O)NCc2ccnc(-n3ccnc3C)c2)CC1=O` (stereo unspecified) are -3.16% and -11.9%.
The corresponding values for `Cc1cccc(NS(=O)(=O)c2cc(C(=O)O)oc2C)c1Cl` are -1.97% and 8.36%.
On the same counts, the results for `COc1ccccc1OCCN1CCCC(c2cc(C(N)=O)[nH]n2)C1` (stereo unspecified) are 0.0735% and 5.34%.
For the compound `Cc1ccccc1C1(CNC(=O)NCCc2nnc3n2CCC3)CC1`, the Percent Effect in test [1] is -1.38%; in test [2] it was -0.461%.
Take `O=C(c1cccc2c1OCO2)N1CCCC1c1noc(C2CC2)n1` (stereo unspecified): the values for the Percent Effect in test [1] and in test [2] were -11.7% and -15.1%, respectively.
The corresponding values for `CN(C)C(=O)CC1CC2(CCN(CC3CC3)CC2)c2cc(F)ccc21` (stereo unspecified) are 2.15% and -3.11%.
The corresponding values for `CCNC(=O)N(C)C(c1cccc(F)c1)c1ccccn1` (stereo unspecified) are -4.31% and -5.85%.
The corresponding values for `Cn1cnc2c1CCN(Cc1cccc(C(N)=O)c1)C2` are -3.03% and -13.1%.
As to `COc1cccc2c1OCC(C(=O)NC1CCN(S(C)(=O)=O)CC1)C2` (stereo unspecified), the Percent Effect in test [1] was -3.65%; in test [2] it was 11.1%.
The corresponding values for `Cc1nccc(CN2CC[C@H](Oc3cccc(F)c3)[C@@](C)(O)C2)n1` are -0.368% and -25.4%.
On the same counts, the results for `CCS(=O)(=O)N1CCC2(CC1)CN(Cc1ccccn1)C(=O)CO2` are 0.198% and -10.6%.
On the same counts, the results for `CN(Cc1ccco1)C(=O)CN1CCCCC1Cn1cccn1` (stereo unspecified) are -0.346% and -5.72%.
`O=C(CSc1ccc2c(c1)OCCO2)NS(=O)(=O)C1CCCCC1`: the Percent Effect in test [1] is 1.67%; in test [2], -14%.
The corresponding values for `COCCNS(=O)(=O)c1ccc2c(c1)CCN(C(=O)c1cncn1C)C2` are 0.891% and -23.1%.
The corresponding values for `O=C(CC1CC1)N1CC[C@H]2[C@@H]1CCC(=O)N2c1cccnc1` are -4.48% and -0.916%.
On the same counts, the results for `O=C(CCNC(=O)c1ccoc1)NCc1ccccc1F` are 1.27% and 11.5%.
In the case of `Cc1ccccc1N1CCN(C(=O)c2ccc[nH]2)C(C)C1` (stereo unspecified), the results for the Percent Effect in test [1] and in test [2] were -2.33% and 24.5%, respectively.
As for `Cc1ccc2oc(C(=O)N3CCC(C(=O)N4CCCC4)CC3)cc2n1`, the Percent Effect in test [1] was 1.57%; in test [2], -16.4%.
